In the library only some 9.3% were active in any assay of this set; here they are far more common.
SMN2 splice up – qHTS Assay for Enhancers of SMN2 Splice Variant Expression | HEK293 SMN2-luciferase splicing reporter, luminescence, 30-36 h | Potency, µM (highest dose often 46.1 µM), actives largely listed as activators | 2.8% of 210,000 active; also: nearly all actives have a fitted effect of over 55% in size
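qHTS luciferase splicing reporter: luminescence rises when SMN2 exon 7 is included in transfected HEK293 cells. Compound exposure lasted 30-36 h at 37C, with 4.5 mM final sodium butyrate as control, followed by a ONE-Glo read.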
FLuc counter – qHTS profiling assay for firefly luciferase inhibitor/activator using purifed enzyme and Km concentrations of substrates (counterscreen for miR-21 project) | purified FLuc, Km substrates, luminescence inhibition | Luciferin 4-monooxygenase (Photinus pyralis), P08659 | AID 588342, 2011 | 6.9% of 360,000 active | Potency, µM (doses to about 57.5 µM), actives largely listed as inhibitors; also: nearly all actives have a fitted effect of over 55% in size
Target sequence (P08659 whole entry, looked up): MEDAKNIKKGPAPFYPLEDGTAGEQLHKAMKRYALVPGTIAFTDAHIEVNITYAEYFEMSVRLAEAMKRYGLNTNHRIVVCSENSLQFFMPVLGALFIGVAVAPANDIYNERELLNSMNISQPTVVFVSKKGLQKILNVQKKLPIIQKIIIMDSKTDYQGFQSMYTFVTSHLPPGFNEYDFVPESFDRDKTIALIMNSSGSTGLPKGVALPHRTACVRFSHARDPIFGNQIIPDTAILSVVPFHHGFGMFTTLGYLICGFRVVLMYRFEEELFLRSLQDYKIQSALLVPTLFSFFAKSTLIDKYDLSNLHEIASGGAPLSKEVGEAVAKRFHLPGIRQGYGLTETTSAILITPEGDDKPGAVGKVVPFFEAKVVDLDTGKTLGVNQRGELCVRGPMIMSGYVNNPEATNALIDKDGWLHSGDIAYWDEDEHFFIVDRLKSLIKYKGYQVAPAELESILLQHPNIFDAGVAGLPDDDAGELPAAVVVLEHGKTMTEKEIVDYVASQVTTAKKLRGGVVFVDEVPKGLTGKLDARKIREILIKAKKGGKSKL
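Purified P. pyralis luciferase, 10 nM final, with Km-level 10 uM D-luciferin and 10 uM ATP in 50 mM Tris acetate pH 7.5, 10 mM Mg acetate, 0.01% Tween-20, 0.05% BSA; 6-point qHTS titration about 60 µM downward; luminescence read.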
Rab9 prom act – qHTS Assay for Rab9 Promoter Activators; Huh7 Rab9 promoter-luciferase reporter, luminescence, 24 h; 2.8% of 320,000 active; Potency, µM (highest dose often 9.22 µM), actives largely listed as activators; also: nearly all actives have a fitted effect of over 60% in size
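Huh7 cells stably carrying a Rab9 promoter-luciferase reporter, 1500 cells per well in OP-MEM I with 10% FBS, treated with compound 24 hours at 37C. Luciferase activity read by luminescence after 10 minutes with Amplite reagent.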
NPC1 prom act – qHTS Assay for NPC1 Promoter Activators. AID 485313, 2010. Potency, µM (highest dose often 9.22 µM), hits mostly activators. Huh7 NPC1 promoter luciferase reporter, 24 h. 2.4% of 320,000 active; also: nearly all actives have a fitted effect of over 60% in size
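Quantitative HTS used a cell-based reporter: Huh7 cells stably bearing the NPC1 promoter upstream of luciferase were treated with compounds for 24 h, and promoter activation was read as luminescence.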
ELG1 genotoxic – qHTS screen for small molecules that induce genotoxicity in human embryonic kidney (HEK293T) cells expressing luciferase-tagged ELG1; 1.3% of 330,000 active; Potency, µM (titrated, usually from 46 µM), usual class: activators; HEK293T ELG1-luciferase reporter, luminescence, 16 h; also: nearly all actives have a fitted effect of over 60% in size
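Step 1: seed 2,000 HEK293T ELG1-luciferase cells per well. Step 2: add compound or DMSO, incubate 16 hr at 37 °C. Step 3: ONE-Glo, 30 min at room temperature, read luminescence.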
ELG1 DNA repair – qHTS screen for small molecules that inhibit ELG1-dependent DNA repair in human embryonic kidney (HEK293T) cells expressing luciferase-tagged ELG1 | AID 504467, 2011 | Potency, µM (series often up to 46.1 µM), hits mostly inhibitors | HEK293T ELG1-luciferase reporter, luminescence, 16 h; DNA damage induced by 5-fluorouridine | 2.3% of 330,000 active; also: nearly all actives have a fitted effect of over 55% in size
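HEK293T cells expressing luciferase-tagged ELG1 (2,000/well) received 5-Fluorouridine plus compound or DMSO for 16 hr at 37 °C. Luciferase was read by ONE-Glo luminescence after 30 min at room temperature.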
Of the large screens only hits and unclear results are named; the others gave an inactive call. Calls follow the shape of the dose curve; as a rule, active = well fitted curve in the direction sought with a large enough effect; inconclusive = small, poorly fitted or top-dose-only effect, or another doubt; inactive = no such curve, though single readings can be large; an effect the other way counts as inactive or inconclusive.

Cc1ccc(C2=C(O)c3ccccc3C(=O)C2=O)cc1	FLuc counter inconclusive (no result: SMN2 splice up)
COc1cccc(NC(=O)C(c2ccccc2)N2CCN(c3ccccn3)CC2)c1 (stereo unspecified)	none
COc1ccc(NC(=S)N2CCC(C(=O)c3ccc(OC)cc3)CC2)cc1	FLuc counter 12µM, ELG1 DNA repair 23µM (no result: SMN2 splice up)
CNc1nc(SC)nc(N(C)C#N)n1	none
Cc1cc(N)n2nc(C)c(-c3ccccc3)c2n1	FLuc counter inconclusive
COc1ccccc1NS(=O)(=O)c1cccc(C(=O)NNC(=O)c2ccc(Cl)nc2)c1	ELG1 DNA repair inconclusive (no result: SMN2 splice up, FLuc counter, Rab9 prom act, NPC1 prom act)
CCOC(=O)Nc1ccc2c(CN3CCN(S(=O)(=O)c4ccccc4F)CC3)cc(=O)oc2c1	ELG1 DNA repair 6.5µM (no result: SMN2 splice up)
CCOc1ccc(C2NC(=O)c3n[nH]c(C)c32)cc1 (stereo unspecified)	none
CC(=O)c1cccc(NC(=O)c2ccc3ccccc3c2)c1	FLuc counter 1.9µM, Rab9 prom act 2.8µM, NPC1 prom act 3.2µM, ELG1 genotoxic inconclusive, ELG1 DNA repair inconclusive (no result: SMN2 splice up)
CC(=O)N(C(C)=O)N1C(=O)c2cccc3c(N4CCOCC4)ccc(c23)C1=O	none
O=C(O)/C=C/c1ccc(Oc2ncccn2)cc1	none (no result: SMN2 splice up)
Cc1cc(C(=O)CSc2n[nH]c(N)n2)c(C)n1-c1cc(F)ccc1F	Rab9 prom act inconclusive, ELG1 DNA repair inconclusive
C=CCN=c1scc(-c2ccc(F)cc2)n1/N=C/c1ccccn1	FLuc counter 13.5µM, Rab9 prom act inconclusive, ELG1 DNA repair inconclusive
Cc1ccc(C(=O)Nc2ccc(N3CCN(C)CC3)cc2)cc1	FLuc counter 19µM, Rab9 prom act 2.51µM, NPC1 prom act 2.24µM, ELG1 genotoxic inconclusive, ELG1 DNA repair inconclusive (no result: SMN2 splice up)
O=C(c1ccc(Br)cc1)c1cc2ccc(O)cc2oc1=O	FLuc counter inconclusive, ELG1 DNA repair inconclusive (no result: SMN2 splice up)
CCN(CC)S(=O)(=O)c1ccc(NC(=O)c2ccccc2N(C)S(C)(=O)=O)cc1	none
O=C(CN(Cc1cccs1)C(=O)CSc1nnc(COc2ccccc2)o1)NC1CCCCC1	ELG1 DNA repair 18µM
O=C(COc1ccc(Br)cc1Br)NC1CCS(=O)(=O)C1 (stereo unspecified)	ELG1 DNA repair inconclusive (no result: SMN2 splice up)
COc1ccc(/C=N/N(C)c2cc(=O)n(C)c(=O)[nH]2)cc1OC	FLuc counter 17µM, ELG1 genotoxic inconclusive, ELG1 DNA repair inconclusive
C=C(C(=O)c1ccccc1)C(C(=C)C(=O)c1ccccc1)c1ccc(OC)cc1	ELG1 DNA repair 16µM (no result: SMN2 splice up)
CCOc1ccc(C(=O)/C=C/c2ccc(SC)cc2)cc1	FLuc counter 5.4µM
COc1ccc(CCn2c(C(C)C)nc3c(c(=O)c4ccccc4n3C)c2=O)cc1	ELG1 DNA repair 16µM
CC(C)(C)C1CCc2c(sc3c2C(=O)NC(c2ccco2)N3)C1 (stereo unspecified)	SMN2 splice up 13µM, FLuc counter 3µM, Rab9 prom act 2.5µM, NPC1 prom act inconclusive, ELG1 DNA repair inconclusive
COC(=O)c1ccc(NC(=O)CSc2nc3ncccc3[nH]2)cc1	none (no result: SMN2 splice up)
CCn1cnc2cc(NCc3cccs3)ccc21	SMN2 splice up inconclusive, FLuc counter inconclusive, NPC1 prom act inconclusive, ELG1 genotoxic inconclusive, ELG1 DNA repair inconclusive
O=C(NC(=S)Nc1ccc(N2CCCCC2)cc1)c1ccco1	FLuc counter 3.4µM, Rab9 prom act 1.1µM, NPC1 prom act 1µM, ELG1 genotoxic inconclusive, ELG1 DNA repair inconclusive (no result: SMN2 splice up)
N/C(=N\OC(=O)/C=C/c1ccccc1)c1ccccn1	SMN2 splice up 13µM, FLuc counter 0.67µM, Rab9 prom act 2.5µM, NPC1 prom act inconclusive, ELG1 genotoxic 4.1µM, ELG1 DNA repair inconclusive
Cc1ccccc1CNC(=O)c1ccccc1	none
CC(=O)Nc1ccc(S(=O)(=O)N[C@H](C(=O)O)C(C)C)cc1	none
CCn1cnc2cc(NC(=O)c3cccs3)ccc21	SMN2 splice up 13µM, FLuc counter 15µM, Rab9 prom act 2.2µM, NPC1 prom act 3.5µM, ELG1 genotoxic inconclusive, ELG1 DNA repair inconclusive
CCN1C(=O)/C(=C\C=C2/C=CC=CN2CC)SC1=S	SMN2 splice up 5.6µM, FLuc counter 3.8µM, Rab9 prom act 1.4µM, NPC1 prom act 1.6µM, ELG1 genotoxic 21µM, ELG1 DNA repair inconclusive
CCN1C(=O)/C(=C/C=C2\C=CN(CC)c3ccccc32)SC1=S	FLuc counter inconclusive, Rab9 prom act 3.2µM, NPC1 prom act inconclusive, ELG1 genotoxic inconclusive, ELG1 DNA repair inconclusive
COc1ccc(C(=O)C(OC(=O)c2ccccc2Cl)c2ccccc2)cc1 (stereo unspecified)	FLuc counter 13µM, Rab9 prom act 4µM, NPC1 prom act inconclusive, ELG1 genotoxic inconclusive, ELG1 DNA repair inconclusive
CN(C)/C=C/C(=O)/C=C/c1ccc(Cl)cc1	SMN2 splice up 13µM, FLuc counter 13µM, Rab9 prom act inconclusive, NPC1 prom act inconclusive, ELG1 genotoxic inconclusive, ELG1 DNA repair inconclusive
CCn1nnc2cc(C(=O)Nc3ccc(Br)cc3F)ccc21	none (no result: SMN2 splice up, Rab9 prom act, NPC1 prom act, ELG1 genotoxic, ELG1 DNA repair)
Fc1ccc(/C=N\Nc2cccc(F)c2)cc1	FLuc counter 13µM (no result: SMN2 splice up)
COc1ccc(C2=NN(C(=O)CN3CCCCC3)C(c3ccc(C)cc3)C2)cc1 (stereo unspecified)	none
CCC(=O)Oc1ccc(C(=O)Nc2ccc3c(c2)OCO3)cc1	SMN2 splice up 16µM, FLuc counter 5.4µM, Rab9 prom act 4.5µM, NPC1 prom act 2.2µM, ELG1 genotoxic inconclusive, ELG1 DNA repair inconclusive
Cc1ccc(N(CC(=O)NCCSCc2ccco2)S(=O)(=O)c2ccc(F)cc2)cc1	none (no result: SMN2 splice up)
c1ccc(C2CCCN(Cc3nc(CC4CC4)no3)CC2)cc1 (stereo unspecified)	FLuc counter 24µM, ELG1 DNA repair inconclusive
Cc1ccc2nc(/C(C#N)=C\c3ccc([N+](=O)[O-])o3)[nH]c2c1	none
COC(=O)c1c(NC(=O)Cc2cccs2)sc2c1CCC(C)C2 (stereo unspecified)	FLuc counter 17µM, Rab9 prom act inconclusive, ELG1 DNA repair inconclusive
COc1ccc(/C=N/NC(=O)c2cccnc2)cc1CSc1nc2ccccc2s1	FLuc counter inconclusive, ELG1 DNA repair 7.3µM
O=c1cc(CSc2ccc([N+](=O)[O-])cc2)nc2sccn12	none
Cc1ccc(S(=O)(=O)Nc2ccc3nc(-c4cccc(Cl)c4)oc3c2)cc1	none (no result: SMN2 splice up, Rab9 prom act, NPC1 prom act, ELG1 genotoxic, ELG1 DNA repair)
